Shown are actives, neighbours in structure and some others; about 2% of the full set was active somewhere.
GalR3 antagonist = blocks the human galanin receptor 3 | O60755 | HEK293 GalR3-CNG cAMP membrane potential fluorescence; galR3 body fused to GalR1 C-terminus | inhibition, % at 3 µM | 0.44% of 360,000 active | AID 651719;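 active = inhibition above the screen-wide average plus 3 SD, cut at about 13% in these data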;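 note: forskolin and galanin both at EC90 stimulate the cells; cAMP rise reported by CNG channel membrane potential dye signal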
Target sequence (O60755 1-299 limits assumed): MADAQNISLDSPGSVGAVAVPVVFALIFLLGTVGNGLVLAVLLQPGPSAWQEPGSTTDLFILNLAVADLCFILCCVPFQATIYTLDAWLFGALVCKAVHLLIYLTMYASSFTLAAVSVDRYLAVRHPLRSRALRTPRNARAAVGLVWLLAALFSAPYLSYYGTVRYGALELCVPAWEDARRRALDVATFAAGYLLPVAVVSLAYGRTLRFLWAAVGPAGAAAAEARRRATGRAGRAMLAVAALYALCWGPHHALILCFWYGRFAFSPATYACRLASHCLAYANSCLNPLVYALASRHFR
Jurkat NFkB inh = inhibitors of the PMA/ionomycin-induced NF-kB reporter in Jurkat cells; PMA/ionomycin-induced NF-kB luciferase reporter, luminescence; AID 435003; 0.53% of 330,000 active; inhibition, % at 4 µM; in the data active = inhibition above about 50%
Gli-Sufu block = blocks Gli-Sufu signaling in a luciferase reporter; Sufu-KO-LIGHT fibroblasts, Gli luciferase reporter luminescence; 0.74% of 340,000 active; inhibition, % at 5 µM;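 active = inhibition above about 55%, limit read from the data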
697 NFkB inh = lowers PMA/ionomycin-induced NF-kB signal in 697 B cells; 697 B-cell NF-kB luciferase reporter, 16 h; inhibition, % at 4 µM; 0.33% of 330,000 active; AID 435022; in the data active = inhibition above about 35%
NR2F2 inh = blocks human COUP-TFII nuclear receptor. P24468. HEK293T NGFI-A luciferase reporter, luminescence. inhibition, % at 8.6 µM. 0.7% of 370,000 active. AID 686940;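 active = inhibition above a per-plate cutoff, mean inhibition of test wells between control levels plus 3 SD, cut at about 38% in these data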;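 note: cells cotransfected with COUP-TFII expression vector driving the NGFI-A reporter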
Target sequence (P24468 whole entry, looked up): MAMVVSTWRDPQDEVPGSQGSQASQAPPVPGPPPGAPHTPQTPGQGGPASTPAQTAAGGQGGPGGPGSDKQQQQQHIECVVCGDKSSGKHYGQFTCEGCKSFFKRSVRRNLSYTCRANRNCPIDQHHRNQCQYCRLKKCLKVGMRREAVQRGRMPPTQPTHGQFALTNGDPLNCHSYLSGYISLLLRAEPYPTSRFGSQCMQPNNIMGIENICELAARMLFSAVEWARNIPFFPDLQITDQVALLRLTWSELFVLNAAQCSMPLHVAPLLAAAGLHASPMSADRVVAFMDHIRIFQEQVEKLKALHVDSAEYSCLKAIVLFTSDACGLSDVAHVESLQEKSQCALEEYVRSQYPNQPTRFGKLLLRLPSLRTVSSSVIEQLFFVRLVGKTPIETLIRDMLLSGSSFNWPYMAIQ
Gli antag conf = Gli-SUFU antagonism confirmation, single concentration; 40% of 2,500 active; Sufu-KO-LIGHT cells, Gli luciferase reporter, luminescence; inhibition, % at 5 µM; shares compounds with Gli-Sufu block;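 active = mean inhibition at 5 µM reaching about 45%, limit read from the data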
SufuKO cytotox = cytotoxic in Gli-SUFU antagonist counter-screen; shares compounds with Gli-Sufu block; Sufu-KO-LIGHT cells cytotoxicity, ATP luminescence; cytotoxicity, % at 5 µM; 32% of 2,500 active; AID 651994;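 active = mean cytotoxicity at 5 µM above about 25%, limit read from the data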;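 note: cells exposed to compound overnight for roughly 16 to 18 hours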
Wnt3a cs = Wnt3a reporter inhibition counter-screen | shares compounds with Gli-Sufu block | Wnt-LIGHT cells, Wnt3a-driven luciferase reporter, luminescence | inhibition, % at 6.25 µM | 20% of 2,500 active | AID 651995;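 active = mean inhibition above about 25%, limit read from the data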
Numbers stand for hits.

Results for COC(=O)c1cc(S(=O)(=O)N2CCN(c3ccc(C(C)=O)cc3)CC2)c[nH]1 ?
GalR3 antagonist: inactive; Jurkat NFkB inh: inactive; Gli-Sufu block: 62; 697 NFkB inh: inactive; NR2F2 inh: inactive; Gli antag conf: inactive; SufuKO cytotox: inactive; Wnt3a cs: inactive

How did CCOc1ccc(N(CC(=O)Nc2c(C)n(C)n(-c3ccccc3)c2=O)S(=O)(=O)c2ccc(C)c(C)c2)cc1 do in these assays?
NR2F2 inh: inactive

How did Cc1nc(N2CCN(C(=O)c3cnccn3)CC2)c2c3c(sc2n1)CC(C(C)(C)C)CC3 (stereo not given) do in these assays?
GalR3 antagonist: inactive; Jurkat NFkB inh: inactive; Gli-Sufu block: inactive; 697 NFkB inh: inactive; NR2F2 inh: inactive; Gli antag conf: inactive; SufuKO cytotox: inactive; Wnt3a cs: inactive

What do the screens show for `CCOC(=O)c1c(CC(C)C)csc1NC(=O)COC(=O)c1cc(OC)c(OC)cc1[N+](=O)[O-]`?
GalR3 antagonist: inactive; Jurkat NFkB inh: inactive; Gli-Sufu block: 56; 697 NFkB inh: inactive; NR2F2 inh: inactive; Gli antag conf: inactive; SufuKO cytotox: inactive; Wnt3a cs: inactive

How did COc1ccc(CNC(=O)[C@@H]2CC=C[C@@H]3CCN(C4CCCCC4)C(=O)[C@@H]32)cc1 do in these assays?
GalR3 antagonist: inactive; Jurkat NFkB inh: inactive; Gli-Sufu block: inactive; 697 NFkB inh: inactive; NR2F2 inh: inactive

What do the screens show for `CNS(=O)(=O)/C=C/c1ccccc1CCNC(=O)OC(C)(C)C`?
NR2F2 inh: inactive

What do the screens show for `COCCCn1cc(CN2CC=CS2(=O)=O)nn1`?
NR2F2 inh: inactive

Results for O=C(N[C@@H]1C/C=C\C[C@H](CC(=O)N(CCO)Cc2ccccc2)C(=O)N[C@@H](Cc2c[nH]c3ccccc23)COC1=O)OCC1c2ccccc2-c2ccccc21 ?
GalR3 antagonist: inactive; Jurkat NFkB inh: inactive; Gli-Sufu block: inactive; 697 NFkB inh: inactive; NR2F2 inh: inactive; Gli antag conf: 57; SufuKO cytotox: inactive; Wnt3a cs: inactive

Results for CC(=O)NCCC(=O)Nc1nc(-c2cccs2)c(-c2cccs2)s1 ?
GalR3 antagonist: inactive; Jurkat NFkB inh: inactive; Gli-Sufu block: inactive; 697 NFkB inh: inactive; NR2F2 inh: inactive; Gli antag conf: inactive; SufuKO cytotox: inactive; Wnt3a cs: inactive

How did Cc1cc2cc(CNC(=S)NCc3ccccc3)ccc2n1C do in these assays?
GalR3 antagonist: inactive; Jurkat NFkB inh: inactive; Gli-Sufu block: inactive; 697 NFkB inh: inactive; NR2F2 inh: inactive

What do the screens show for `CN1CCC(=C2c3ccccc3CC(=O)c3sccc32)CC1`?
GalR3 antagonist: inactive; Jurkat NFkB inh: inactive; Gli-Sufu block: inactive; 697 NFkB inh: inactive; NR2F2 inh: inactive; Gli antag conf: inactive; SufuKO cytotox: inactive; Wnt3a cs: inactive

Results for Cc1cc(OCc2cc(C(=O)NC3CCC3)no2)cc(C)c1Cl ?
Jurkat NFkB inh: inactive; Gli-Sufu block: inactive; 697 NFkB inh: inactive

How did O=c1c2ccccc2nc2c3ccccc3cnn12 do in these assays?
GalR3 antagonist: inactive; Jurkat NFkB inh: inactive; Gli-Sufu block: inactive; 697 NFkB inh: inactive; NR2F2 inh: inactive

How did COc1ccc(S(=O)(=O)Nc2ccc(F)cc2F)cc1C(=O)N1CCOCC1 do in these assays?
GalR3 antagonist: inactive; Jurkat NFkB inh: inactive; Gli-Sufu block: 60.9; 697 NFkB inh: inactive; NR2F2 inh: inactive; Gli antag conf: inactive; SufuKO cytotox: inactive; Wnt3a cs: inactive

How did Cc1cc(=O)oc(C)c1C(=O)NCCN1CCOCC1 do in these assays?
GalR3 antagonist: inactive; Jurkat NFkB inh: inactive; Gli-Sufu block: 71.6; 697 NFkB inh: inactive; NR2F2 inh: inactive; Gli antag conf: inactive; SufuKO cytotox: inactive; Wnt3a cs: 25.5

How did CCOC(=O)C(NCc1ccco1)(NC(=O)c1ccccc1)C(F)(F)F (stereo not given) do in these assays?
GalR3 antagonist: inactive; Jurkat NFkB inh: inactive; Gli-Sufu block: inactive; 697 NFkB inh: inactive; NR2F2 inh: inactive

Results for CCCCCCCN1C2=NCCCN2c2ccccc21 ?
GalR3 antagonist: inactive; Jurkat NFkB inh: inactive; Gli-Sufu block: 59.0; 697 NFkB inh: inactive; NR2F2 inh: inactive; Gli antag conf: inactive; SufuKO cytotox: inactive; Wnt3a cs: inactive

What do the screens show for `CCOC(=O)N1CCN(Cc2nc3c(c(=O)n(C)c(=O)n3C)n2CCCc2ccccc2)CC1`?
GalR3 antagonist: inactive; Jurkat NFkB inh: inactive; Gli-Sufu block: 99; 697 NFkB inh: inactive; NR2F2 inh: inactive; Gli antag conf: inactive; SufuKO cytotox: inactive; Wnt3a cs: inactive

What do the screens show for `O=c1c2ccccc2sc2c(CO)ccc(NCCN3CCCCC3)c12`?
GalR3 antagonist: inactive; Gli-Sufu block: inactive; NR2F2 inh: inactive; Gli antag conf: inactive; SufuKO cytotox: inactive; Wnt3a cs: inactive

Results for Cc1cccc(-c2nc(CSCC(=O)NCc3cccs3)c(C)o2)c1 ?
GalR3 antagonist: inactive; Jurkat NFkB inh: inactive; Gli-Sufu block: 55; 697 NFkB inh: inactive; NR2F2 inh: inactive; Gli antag conf: inactive; SufuKO cytotox: inactive; Wnt3a cs: inactive

What do the screens show for `CCCCCC[C@@H](CCCc1ccccc1OC)CN(CCCC)S(C)(=O)=O`?
NR2F2 inh: inactive

What do the screens show for `CC(C)(C)c1ccc(S(=O)(=O)N2CCCC2C(=O)N2CCc3ccccc3C2)cc1` (stereo not given)?
NR2F2 inh: inactive

How did CCOC(=O)Nc1ccc2c(c1)N(C(=O)CN1CCN(C)CC1)c1ccccc1CC2 do in these assays?
GalR3 antagonist: inactive; Jurkat NFkB inh: inactive; Gli-Sufu block: inactive; 697 NFkB inh: inactive; NR2F2 inh: inactive; Gli antag conf: inactive; SufuKO cytotox: inactive; Wnt3a cs: inactive

How did COc1ccc(C(=O)N2CCCCCCC2)cc1OC1CCN(C(C)C)CC1 do in these assays?
GalR3 antagonist: inactive; Jurkat NFkB inh: inactive; Gli-Sufu block: 65; 697 NFkB inh: inactive; NR2F2 inh: inactive; Gli antag conf: inactive; SufuKO cytotox: inactive; Wnt3a cs: inactive

What do the screens show for `CCOC(=O)c1ccc(NC(=O)Nc2ccc(OC)c(OC)c2)cc1`?
GalR3 antagonist: inactive; Jurkat NFkB inh: inactive; Gli-Sufu block: 61.2; 697 NFkB inh: inactive; NR2F2 inh: inactive; Gli antag conf: inactive; SufuKO cytotox: inactive; Wnt3a cs: inactive

Results for Cc1ccc(Cn2c(N3CCN(CCO)CC3)nc3c2c(=O)n(C)c(=O)n3C)cc1 ?
GalR3 antagonist: inactive; Jurkat NFkB inh: inactive; Gli-Sufu block: inactive; 697 NFkB inh: inactive; NR2F2 inh: inactive; Gli antag conf: inactive; SufuKO cytotox: inactive; Wnt3a cs: inactive

Results for COc1ccc(OCc2n(CC(=O)OC3CC(C)CCC3C(C)C)c3ccccc3[n+]2C)cc1 (stereo not given) ?
GalR3 antagonist: inactive; Jurkat NFkB inh: inactive; Gli-Sufu block: inactive; 697 NFkB inh: inactive; NR2F2 inh: inactive

How did COCCn1c(SCC(=O)/C=C2\N(C)c3ccccc3C2(C)C)nnc1-c1ccncc1 do in these assays?
GalR3 antagonist: inactive; Jurkat NFkB inh: inactive; Gli-Sufu block: 58.5; 697 NFkB inh: inactive; NR2F2 inh: inactive; Gli antag conf: inactive; SufuKO cytotox: inactive; Wnt3a cs: inactive

High-throughput results (PubChem BioAssay)
